About 17,000 (5.5%) of roughly 310,000 compounds were called active. About 11% were inconclusive and are not listed. The entries come from a sample that favours actives as a whole. Unmarked numbers belong to inactive results. Calls follow the shape of the dose curve; as a rule, active = well fitted inhibition curve with a large enough effect; inconclusive = small, poorly fitted or top-dose-only effect, or effect the other way; inactive = no such curve, though single readings can be large or run the other way.
% is scaled to controls: 0 for no effect and ±100 for the full control effect; potency is read from the fitted curve at half-maximal effect.

Chain of Nuclear receptor ROR-gamma (Mus musculus) (P51450 whole entry, looked up, the tested form may be a part): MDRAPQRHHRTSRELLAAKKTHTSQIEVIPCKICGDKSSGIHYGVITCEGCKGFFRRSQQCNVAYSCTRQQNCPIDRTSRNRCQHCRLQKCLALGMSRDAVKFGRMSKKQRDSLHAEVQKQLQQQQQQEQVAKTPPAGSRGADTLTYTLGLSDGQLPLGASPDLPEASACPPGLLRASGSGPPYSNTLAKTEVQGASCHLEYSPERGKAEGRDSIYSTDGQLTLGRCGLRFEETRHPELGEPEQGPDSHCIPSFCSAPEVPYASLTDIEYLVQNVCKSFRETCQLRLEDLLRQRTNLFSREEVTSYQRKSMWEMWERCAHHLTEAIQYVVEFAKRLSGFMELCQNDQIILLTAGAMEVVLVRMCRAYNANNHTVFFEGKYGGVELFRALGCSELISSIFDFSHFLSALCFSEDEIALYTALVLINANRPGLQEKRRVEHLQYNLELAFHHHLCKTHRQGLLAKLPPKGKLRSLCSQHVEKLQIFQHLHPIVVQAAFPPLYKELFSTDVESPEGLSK

This test concerns the target Nuclear receptor ROR-gamma (Mus musculus) (UniProt P51450). The test can be described thus: qHTS for inhibitors of ROR gamma transcriptional activity. Also: nearly all actives have a fitted effect of over 60% in size. The note with it: Drosophila S2 Gal4-RORgamma UAS-luciferase reporter, 20 h; series mostly up to 53.6 µM; activity change, negative = inhibition: at the top concentration. In outline:
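In this cell-based reporter format, copper sulfate (700 uM final) drives Gal4–ROR gamma fusion expression from a metallothionein promoter in Drosophila Schneider cells; compounds preincubated 1 hr, reporter read after 20 hr at ambient temperature.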
A general note: In qHTS, concentration-response curves come from the screen itself.
In the case of `O=C(O)C1CCCN1S(=O)(=O)c1ccc(Br)cc1` (stereo not given), the “activity change, negative = inhibition” value was 6.41%. `C=CCNC(=S)NNc1ncnc2sc3c(c12)CC(C)(C)OC3`: the Potency is 1.26 µM (active). The same measure, in the same setting: then `C/C(=N/Nc1nc(-c2ccccc2)c(CC(=O)O)s1)c1ccccc1`, with 11.2 µM (active).

As for `C=CCn1c(COc2ccccc2)nnc1SCC(=O)NCC(=O)OCC`, the “activity change, negative = inhibition” value is -36.1%. The same measure, in the same setting: next, `CCc1c(C)c2ccc(OC3CCCCC3=O)cc2oc1=O` (stereo not given): 9.01%; `Cc1ccccc1N1CCN(CC(=O)NCc2ccc(Cl)cc2)CC1`: 27.3%; `COc1ccc(C(CNC(=O)c2cc3c(s2)CCCC3)N2CCOCC2)cc1` (stereo not given): -19.1%.

As for `CN(C)c1ccc(S(=O)(=O)NCC(=O)NCC2CCCCC2)cc1[N+](=O)[O-]`, the “activity change, negative = inhibition” value is -1.36%. `COc1cc2ccccc2cc1C(=O)Nc1nc(C)c(C(C)=O)s1`: the “activity change, negative = inhibition” value was -12.5%. Turning to `C=CCNC(=S)NNC(=O)c1ccc(Br)o1`, the Potency is 2 µM (active). Take `COc1ccc(S(=O)(=O)NCCCCOc2ccc(Cl)cc2)cc1`: the “activity change, negative = inhibition” value is 21.1%.

As for `Cc1ccc(S(=O)(=O)N2CCN(C(=O)N3CCOCC3)CC2)c(C)c1`, the “activity change, negative = inhibition” value was -10.3%. Turning to `COc1ccc(NC(=O)CCCNC(=O)Cn2cnc3sc4c(c3c2=O)CCCC4)cc1OC`, the “activity change, negative = inhibition” value is 11.9%. Turning to `O=C(c1ccccc1)N1N=C(c2ccccc2O)CC1c1ccc(Br)cc1` (stereo not given), the “activity change, negative = inhibition” value was 1.01%.

For the molecule `COc1ccc(-c2cc(C(F)(F)F)nc(SCC(=O)Nc3ccc4c(c3)OCO4)n2)cc1OC`, the “activity change, negative = inhibition” value is -10.5%.

For the molecule `CCC1CCCCN1C(=O)CSc1nc2c(c(=O)n1C)SC(C)C2` (stereo not given), the “activity change, negative = inhibition” value is 15.6%.

Turning to `CC1(C)C2CCC1(C)C(OC(=O)CCn1ccnc1)C2` (stereo not given), the Potency is 11.2 µM (active).

Regarding `CCc1ccc(NC(=O)Cn2nc(C)c([N+](=O)[O-])c2C)cc1`, the “activity change, negative = inhibition” value was 22.5%. Consider `O=C(Nc1ccccc1)C1CCN(C(=O)c2ccc(Br)cc2)CC1`, for which the “activity change, negative = inhibition” value was 1.33%. The same measure, in the same setting: next, `COc1cccc(NC(=O)CN(C)C(=O)Cc2ccc(Cl)cc2Cl)c1`: 3.05%.

As to `COc1ccccc1N(CC(=O)N/N=C(\C)c1ccccc1O)S(=O)(=O)c1ccc(C)cc1`, the Potency is 0.562 µM (active). For `Cc1cc(C)n(CC(O)COc2ccc(C(C)(C)C)cc2)n1` (stereo not given), the “activity change, negative = inhibition” value was -13.9%. As to `CCOC(=O)CSc1nnc(CNC(=O)c2cccs2)n1-c1ccccc1`, the “activity change, negative = inhibition” value was 5%. Take `CC(=O)Nc1ccc(OCC(=O)NCc2ccc(C)cc2)cc1`: the “activity change, negative = inhibition” value is 12.2%. Still for that read-out and setting: next, `CCc1ccc(OCC2c3cc(OC)c(OC)cc3CCN2C(C)=O)cc1` (stereo not given): -7.5%; `CCSc1nc2sc3c(c2c(=O)[nH]1)CC(C)(C)OC3`: -2.33%.

For `O=C(NNC(=S)NC(=O)c1cn(-c2ccccc2)nc1-c1ccccc1)c1ccncc1`, the Potency was 2.82 µM (active).

As for `CC(=O)N1CCC(C(=O)OCc2ccc(Cl)cc2)(c2ccccc2)CC1`, the “activity change, negative = inhibition” value is 12.7%. In the case of `O=C(NCc1ccc2c(c1)OCO2)c1cc(F)c(F)cc1Cl`, the activity change, negative = inhibition was -6.24% [at 1.91 µM]. Same read-out and setting: next, `N#CNC1=NCN(CCc2ccccc2)CN1`: -13.1%.
